These results are taken from PubChem BioAssay AID651640 (Broad Institute, 2012).

About 6,000 (1.7%) of roughly 350,000 compounds were called active. Another 5% or so got no clear call; they are omitted. Shown is part of a subset that was picked to be rich in actives. Unmarked numbers belong to inactive results. No stated cut-off is given here; in the data, active means CPE inhibition above about 20% (passing the limit was not always enough); inconclusive means no clear call, values can overlap the other calls; tested in BHK-21 cells.

A short description of this assay: inhibitors of DENV2 cytopathic effect, primary screen, cell-based, plate reader, single concentration (AID 651640).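 Further: 0% = median of neutral control wells and 100% = median of positive control wells.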 The settings on record: DENV2-infected cells, cytopathic effect rescue, at 9.99 µM, hits give high values. (In general: Protection from cytopathic effect is a common read-out in antiviral testing.)
For the compound `Cc1noc(C)c1NC(=O)N(C)C[C@@H]1Oc2c(NC(=O)C3CCCCC3)cccc2C(=O)N([C@H](C)CO)C[C@@H]1C`, the CPE inhibition was -0.956%.

`O=C(CN1CCOCC1)N1C[C@@H]2N[C@H](C1)C2c1ccc(-c2ccncc2)cc1` (some centres not stated): the CPE inhibition was -7.01%.

On to `CCC(=O)Nc1ccc2c(c1)C(=O)N(C)C[C@H](OC)[C@@H](C)CN(Cc1cccnc1)[C@H](C)CO2`, for which the CPE inhibition was 3.46%.

For `CO[C@H]1CN(C)C(=O)c2ccc(NC(=O)c3nc4ccccc4s3)cc2OC[C@H](C)N(Cc2cccnc2)C[C@@H]1C`, the CPE inhibition was 3.73%.

Regarding `Cc1ccc(C(=O)Oc2ccc(C(=S)N3CCOCC3)cc2)cc1`, the CPE inhibition is 12.3%.

On to `C[C@@H]1CN([C@H](C)CO)C(=O)c2cccc(NS(=O)(=O)c3ccc(F)cc3)c2O[C@@H]1CN(C)C(=O)Nc1ccc(F)cc1`, for which the CPE inhibition is 10.9%.

In the case of `O=S(=O)(NC[C@H]1[C@H](c2ccccc2)[C@H](CO)N1CC1CC1)c1ccccc1`, the CPE inhibition was 16.5%.

As to `CCCNC(=O)N1CC2(C1)[C@H](c1ccccc1)[C@@H](CO)N2C(=O)C1CC1`, the CPE inhibition was 16.7%.

As to `COc1ccc2c3c([nH]c2c1)[C@H](CO)N(Cc1cccc(F)c1)CC31CCN(CC2CC2)CC1`, the CPE inhibition is -32.6%.

`CC(=O)N1C[C@@H]2[C@H](c3ccccc31)[C@H](CO)N2Cc1ccc(Cl)cc1`: the CPE inhibition was 16.8%.

For `Cc1ccc(S(=O)(=O)Nc2ccc3c(c2)C(=O)N([C@H](C)CO)C[C@H](C)[C@H](CN(C)Cc2ccc(Cl)c(Cl)c2)O3)cc1`, the CPE inhibition was -4.04%.

In the case of `C[C@@H]1CN([C@@H](C)CO)C(=O)c2cc(NS(C)(=O)=O)ccc2O[C@@H]1CN(C)C(=O)Nc1ccccc1`, the CPE inhibition was 4.47%.

For the compound `Cc1ccc(S(=O)(=O)N2[C@@H](c3cccc(Cl)c3)C(C(=O)O)=CC[C@H]2c2ccc(Cl)c(Cl)c2)cc1`, the CPE inhibition was 40% (active).

In the case of `COc1ccc(CN2[C@@H](CC(=O)O)c3cc(F)ccc3S2(=O)=O)cc1`, the CPE inhibition is -4.72%.

For the compound `CNC(=O)C[C@@H]1CC[C@H]2[C@H](COc3ccc(NC(=O)C4CC4)cc3C(=O)N2C)O1`, the CPE inhibition was -4.01%.

Consider `COc1ccc(S(=O)(=O)N(C)C[C@@H]2OCCCC[C@@H](C)Oc3ccc(NC(=O)CCCN(C)C)cc3C(=O)N([C@@H](C)CO)C[C@@H]2C)cc1`, for which the CPE inhibition is 0.066%.

`C[C@@H]1CN([C@H](C)CO)C(=O)c2cc(NC(=O)NC3CCCCC3)ccc2O[C@H]1CN(C)C(=O)Nc1ccccc1`: the CPE inhibition is 1%.

For `COc1cccc(-c2ccc3n(c2=O)C[C@@H]2[C@@H](CO)[C@H](C(=O)NC4CCC4)[C@H]3N2C)c1`, the CPE inhibition is -5.73%.

On to `O=S(=O)(NCC[C@H]1CC[C@@H](NS(=O)(=O)c2ccccc2Cl)[C@@H](CO)O1)c1ccc(Cl)cc1`, for which the CPE inhibition is -9.23%.

Consider `C[C@@H]1CN([C@H](C)CO)C(=O)c2cccc(NC(=O)C3CCCCC3)c2O[C@@H]1CN(C)C(=O)NC1CCCCC1`, for which the CPE inhibition is 21.7% (active).

For the compound `COc1ccc(C2(C)NC(=O)N(CC(=O)c3ccc4c(c3)OCO4)C2=O)cc1` (configuration not stated), the CPE inhibition was 53.4% (active).

In the case of `Cc1noc(C)c1NC(=O)Nc1ccc2c(c1)C(=O)N([C@@H](C)CO)C[C@H](C)[C@H](CN(C)S(=O)(=O)c1cn(C)cn1)OCCCC[C@@H](C)O2`, the CPE inhibition is -4.2%.

Turning to `CCCCCCN1CCN(C2CN(Cc3cn(Cc4ccc(F)cc4)nn3)S(=O)(=O)C2)CC1` (configuration not stated), the CPE inhibition is -0.218%.

Regarding `C[C@H]1CN([C@@H](C)CO)C(=O)c2ccccc2-c2ccccc2CO[C@H]1CN(C)S(=O)(=O)c1cccc(C#N)c1`, the CPE inhibition is 99.5% (active).

For `C[C@@H]1CCCCO[C@@H](CN(C)C(=O)NC2CCCCC2)[C@@H](C)CN([C@H](C)CO)C(=O)c2cc(NC(=O)CCC(F)(F)F)ccc2O1`, the CPE inhibition is -1.91%.

`Cc1ccccc1NC(=O)Cc1nc(COC(=O)c2cccnc2Cl)cs1`: the CPE inhibition is 5.7%.

Consider `c1ccc(-c2ccc(OCCN3CCOCC3)cc2)cc1`, for which the CPE inhibition was 27.1% (active).

Take `N#Cc1cccc(-c2ccc([C@H]3[C@@H](CO)N4CCCCN(C(=O)Nc5ccccc5)C[C@H]34)cc2)c1`: the CPE inhibition is -9.56%.

Turning to `C[C@@H]1CN([C@@H](C)CO)C(=O)c2cc(NC(=O)Nc3ccc(C(F)(F)F)cc3)ccc2O[C@@H](C)CCCCO[C@H]1CN(C)C(=O)c1ccccc1`, the CPE inhibition was 25.6% (active).

For `COc1ccc(-c2ccc([C@@H]3[C@@H](C#N)N(C(=O)C4CCC4)[C@@H]3CO)cc2)cc1`, the CPE inhibition is -14%.

Regarding `CO[C@H]1CN(C)C(=O)c2cc(NC(=O)c3cnccn3)ccc2OC[C@H](C)N(C(=O)C2CC2)C[C@H]1C`, the CPE inhibition is 7.36%.

For `COC(=O)[C@H]1C[C@H](OC(=O)NCc2ccccc2)[C@@]2(O)CN(S(=O)(=O)c3ccc(C)cc3)CC2[C@H]1C(=O)OC` (some centres not stated), the CPE inhibition was 11.6%.

As to `CCCCN1C(=O)C(=O)N(CC(=O)Nc2cccc(C(C)=O)c2)C1=O`, the CPE inhibition was -4.58%.

Regarding `C[C@@H]1CCCCO[C@@H](CN(C)C(=O)Cc2ccccc2)[C@H](C)CN([C@H](C)CO)C(=O)c2cc(NC(=O)Cc3ccccc3)ccc2O1`, the CPE inhibition was 13.3%.

With `CNC[C@H]1Oc2cc(C#Cc3ccccc3)ccc2S(=O)(=O)N([C@@H](C)CO)C[C@@H]1C`, the CPE inhibition is 10.6%.

On to `C/C=C/c1cnc2c(c1)C(=O)N([C@H](C)CO)C[C@H](C)[C@H](CN(C)C(=O)c1cccc(F)c1)O2`, for which the CPE inhibition is -1%.

With `C[C@@H]1CN([C@H](C)CO)C(=O)c2cc(NC(=O)Nc3ccc4c(c3)OCO4)ccc2O[C@H]1CN(C)C(=O)Nc1ccccc1`, the CPE inhibition is 6.05%.

As for `COC(=O)C[C@@H]1C[C@@H]2c3cc(NC(=O)NC4CCCC4)ccc3O[C@@H]2[C@@H](CO)O1`, the CPE inhibition was -3.24%.

Consider `O=C(Nc1ccc2c(c1)[C@@H]1C[C@H](CC(=O)N3CCOCC3)O[C@@H](CO)[C@@H]1O2)C1CCOCC1`, for which the CPE inhibition is 14.6%.

Consider `C[C@H]1CN([C@@H](C)CO)C(=O)c2cc(Br)cnc2O[C@@H]1CN(C)S(=O)(=O)c1ccc(F)cc1`, for which the CPE inhibition is -4.52%.

As for `Cc1noc(C)c1NC(=O)Nc1ccc2c(c1)C(=O)N([C@H](C)CO)C[C@H](C)[C@H](CN(C)Cc1ccc(-c3ccccc3)cc1)O2`, the CPE inhibition is 5.27%.

On to `COc1ccc(C(=O)/C=C/c2cccnc2)c(OC)c1`, for which the CPE inhibition is -6.66%.

Take `COC(=O)c1cc2c(c3c4cc(F)ccc4n(S(=O)(=O)c4ccccc4)c13)C(=O)N(Cc1ccccc1OC)C2`: the CPE inhibition was 15.1%.

With `COc1cc(C(=O)OCCCN2CCOCC2)cc(OC)c1OC`, the CPE inhibition was 49.2% (active).

Consider `C[C@@H]1CN([C@@H](C)CO)S(=O)(=O)c2ccc(Br)cc2O[C@H]1CN(C)S(=O)(=O)c1ccccc1`, for which the CPE inhibition is -1.43%.

Turning to `C[C@@H]1CN([C@@H](C)CO)C(=O)c2cc(NC(=O)Nc3ccc4c(c3)OCO4)ccc2O[C@@H](C)CCCCO[C@@H]1CN(C)C(=O)Nc1ccc2c(c1)OCO2`, the CPE inhibition is 0.286%.

With `COCC(=O)N1CC2(C1)CN(Cc1ccccc1F)[C@@H](CO)c1[nH]c3cc(OC)ccc3c12`, the CPE inhibition was 11.2%.

Take `CN(C)CC(=O)N[C@@H]1CC[C@H](CC(=O)O)O[C@H]1CO`: the CPE inhibition is 8.44%.

For the compound `C[C@@H]1CCCCO[C@H](CN(C)C(=O)Nc2ccc(C(F)(F)F)cc2)[C@H](C)CN([C@H](C)CO)C(=O)c2cc(NC(=O)Nc3ccc(C(F)(F)F)cc3)ccc2O1`, the CPE inhibition was 2.81%.

`COc1ccc([Si](C)(C)[C@@H]2[C@@H](CCO)O[C@]3(C(=O)N(Cc4cccc(N5CCCCC5=O)c4)c4ccccc43)[C@H]2C)cc1`: the CPE inhibition is 3.86%.

As to `CCOC(=O)/C=C/c1ccccc1O`, the CPE inhibition was -9.35%.

As to `COc1ccc2c3c([nH]c2c1)[C@H](CO)N(C(=O)CN1CCOCC1)CC31CN(C(C)=O)C1`, the CPE inhibition is 4.54%.

Consider `CCCC(=O)Nc1ccc2c(c1)C(=O)N(C)C[C@H](OC)[C@@H](C)CN(C(C)=O)[C@H](C)CO2`, for which the CPE inhibition was 68% (active).

With `C[C@@H]1CN([C@H](C)CO)C(=O)c2cc(NC(=O)Nc3ccccc3)ccc2O[C@@H](C)CCCCO[C@@H]1CN(C)Cc1ccncc1`, the CPE inhibition was -2.85%.

For the compound `O=C(N[C@H](Cc1ccccc1)C(=O)N1CCCN(Cc2cccs2)CC1)[C@H]1O[C@@H](n2ccc(=O)[nH]c2=O)[C@H](O)[C@@H]1O`, the CPE inhibition is -10.6%.

In the case of `COc1ccc(-c2cc(NC=O)c3ncc(-c4cc(OC)c(OC)c(OC)c4)n3c2)c(OC)c1`, the CPE inhibition is 42.3% (active).

On to `CCN(C[C@H]1[C@H](c2ccc(-c3ccccc3)cc2)[C@H](CO)N1CC1CC1)C(C)=O`, for which the CPE inhibition is -11.4%.

As for `CCCNC(=O)N1[C@H](CO)[C@H](c2ccccc2)[C@H]1CNC(=O)C1CCCCC1`, the CPE inhibition was -12%.

Regarding `CCCNC(=O)C[C@H]1CC[C@H]2[C@@H](COC[C@H](O)CN2C(=O)Nc2c(C)noc2C)O1`, the CPE inhibition is 40.9% (active).

With `CO[C@H]1CN(C)C(=O)c2ccc(NC(=O)C3CCOCC3)cc2OC[C@H](C)NC[C@H]1C`, the CPE inhibition is -0.477%.

Take `S=C(Nc1ccc(Cl)cc1Cl)N1CCCC1`: the CPE inhibition was -8.93%.

With `CO[C@@H]1CN(C)C(=O)c2ccc(NC(=O)NC(C)C)cc2OC[C@@H](C)N(C(=O)NC(C)C)C[C@H]1C`, the CPE inhibition is 9.11%.

For the compound `COc1ccccc1-c1ccc([C@@H]2[C@@H](CO)N3CCCCN(C(=O)c4ccncc4)C[C@@H]23)cc1`, the CPE inhibition was -5.15%.

For `CCCNC(=O)[C@H]1[C@H](CO)[C@H]2Cn3c(cccc3=O)[C@H]2N1Cc1ccccc1Cl`, the CPE inhibition is 140% (active).

As for `NC(=O)c1ccc(Nc2ccc3nonc3c2[N+](=O)[O-])cc1`, the CPE inhibition is -0.407%.

Take `COc1ccc(S(=O)(=O)Nc2ccc3c(c2)CC(=O)N([C@H](C)CO)C[C@H](C)[C@@H](CN(C)C(=O)NC(C)C)O3)cc1`: the CPE inhibition was 21.3% (active).

On to `C[C@H]1CCCCO[C@H](CN(C)C(=O)CCC(F)(F)F)[C@@H](C)CN([C@@H](C)CO)C(=O)c2cc(NC(=O)Nc3ccc4c(c3)OCO4)ccc2O1`, for which the CPE inhibition was -12.5%.
